Here are results for 35 molecules from PubChem BioAssay (EPA / NIEHS).

The structures appear in SMILES notation. Several values for one entry are separate records, joined by “and”; a condition that tells them apart may be missing. Identical values can stand only once. Where a structure was tested more than once in an assay, its records may differ in their call. Activity calls are given as the source filed them. How the source made its calls: active means hit-call score of the fitted dose curve at least 0.9, where 1 is the maximum; inactive means score below 0.9.

Read-out in the first assay: Human Leukocyte Antigen - DR isotype (HLADR), HLA-DRA (gene 3122)
Description: BSK_CASM3C_HLADR: BioMAP Diversity Plus: CASM3C Assay for Human Leukocyte Antigen - DR isotype (HLADR) Biomarker Activity (AID 2283043).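 Further: cell-surface HLA-DR protein level quantified by ELISA.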 The settings on record: primary human coronary artery smooth muscle cells; actives raise or lower the signal.
With `C=C(C)C(=O)OCC(F)(F)C(F)(F)C(F)(F)C(F)(F)C(F)(F)C(F)(F)C(F)(F)F`, the result was inactive.

`Nc1ccc([N+](=O)[O-])cc1O`: the outcome was inactive.

Regarding `FC(F)(F)C(F)(F)C(F)(F)C(F)(F)C(F)(F)C(F)(F)CCS`, the outcome was inactive.

As for `O=S(=O)(OCC(F)F)C(F)(F)F`, the outcome was inactive.

In the case of `Cc1ccc(S(=O)(=O)OCC(F)(F)C(F)(F)C(F)(F)C(F)(F)C(F)(F)C(F)F)cc1`, the result was inactive.

A word on the AC50: it is the concentration at which the activity in the assay is half-maximal. Take `N=C(N)C(F)(F)C(F)(F)C(F)(F)C(F)(F)C(F)(F)C(F)(F)C(F)(F)F`: the AC50 is 30 µM (active) and the outcome was inactive.

`CCCCOCCOCCOC(=O)CCCCC(=O)OCCOCCOCCCC`: the outcome was inactive.

Consider `OCCCC(F)(F)C(F)(F)C(F)(F)C(F)(F)C(F)(F)C(F)(F)C(F)(F)F`, for which the AC50 was 23.3 µM (active) and 49 µM (active).

As to `FC(F)(F)C(F)(F)C(F)(F)C(F)(F)CCI`, the result was inactive.

As for `FC(F)(F)C(F)(F)C(F)(F)C(F)(F)C(F)(F)C(F)(F)C(F)(F)C(F)(F)F`, the outcome was inactive.

Take `FC(F)(Br)C(F)(F)C(F)(F)C(F)(F)C(F)(F)C(F)(F)Br`: the outcome was inactive.

In the case of `FC1CC(F)(F)C(F)(F)C1(F)F` (centres undefined), the outcome was inactive.

For the molecule `FC(F)(I)C(F)(F)C(F)(F)C(F)(F)I`, the half-maximal activity concentration (AC50) is 50.5 µM (active) and the outcome was inactive.

For `OCC(F)(F)C(F)(F)C(F)(F)C(F)F`, the result was inactive.

Turning to `C=CC(=O)OCC(F)(F)C(F)(F)C(F)(F)C(F)(F)COC(=O)C=C`, the AC50 was 17.8 µM (active) and the outcome was inactive.

As to `C=C(C)C(=O)OCC(F)(F)C(F)(F)C(F)(F)F`, the outcome was inactive.

In the case of `CCCCCCOC(=O)c1ccccc1O`, the result was inactive.

`FC(F)(F)C(F)(F)CNCC(F)(F)C(F)(F)F`: the outcome was inactive.

For the molecule `O=C(O)C(F)(F)C(F)(F)C(F)(F)C(F)(F)C(F)(F)C(F)(F)C(F)(F)C(F)(F)C(F)(F)C(F)F`, the result was inactive.

In the case of `C=CC(F)(F)C(F)(F)C(F)(F)C(F)(F)C(F)(F)C(F)(F)C(F)(F)C(F)(F)C=C`, the result was inactive.

For `O=C(Cl)C(F)(F)C(F)(F)C(F)(F)C(F)(F)C(F)(F)C(F)(F)C(F)(F)C(F)(F)F`, the outcome was inactive.

In the case of `O=C(O)C(F)(F)C(F)(F)C(F)(F)C(F)(F)C(F)(F)C(F)(F)C(F)(F)C(F)(F)Cl`, the outcome was inactive.

Consider `O=P(O)(O)OCCC(F)(F)C(F)(F)C(F)(F)C(F)(F)C(F)(F)C(F)(F)F`, for which the result was inactive.

In the case of `C#C[C@]1(O)CC[C@H]2[C@@H]3CCc4cc(OC)ccc4[C@H]3CC[C@@]21C`, the outcome was inactive.

With `CCCCC(CC)COP(=O)(O)OCC(CC)CCCC` (centres undefined), the outcome was inactive.

`O=C(O)C(F)(F)C(F)(F)C(F)(F)C(F)(F)C(F)(F)C(F)(F)C(F)(F)C(F)(F)C(F)(F)C(F)(F)C(F)(F)C(F)(F)F`: the AC50 was 16.1 µM (active) and the outcome was inactive.

Regarding `C=C(C)C(=O)OCCC(F)(F)C(F)(F)C(F)(F)C(F)(F)C(F)(C(F)(F)F)C(F)(F)F`, the result was inactive.

On to `O=C(O)C(F)(F)C(F)(F)C(F)(F)C(F)(F)C(F)(F)C(F)(F)C(F)(F)C(F)(F)C(F)(F)C(F)(F)C(F)(F)C(F)(F)C(F)(F)F`, for which the outcome was inactive.

On to `O=C(O)C(F)(OC(F)(F)C(F)(OC(F)(F)C(F)(F)C(F)(F)F)C(F)(F)F)C(F)(F)F` (centres undefined), for which the result was inactive.

Take `CC(C)(C)C(=O)CC(=O)C(F)(F)C(F)(F)C(F)(F)F`: the result was inactive.

For `CCCCCCCCC(F)(F)C(F)(F)C(F)(F)C(F)(F)C(F)(F)C(F)(F)F`, the outcome was inactive.

As for `CCCCCCCCCCCCCCCC[N+](C)(C)Cc1ccccc1`, the half-maximal activity concentration (AC50) was 2.56 µM (active).

With `C=CC/C=C/C/C=C/C/C=C/C`, the result was inactive.

With `O=C(O)C(F)(OC(F)(F)C(F)(OC(F)(F)C(F)(OC(F)(F)C(F)(F)C(F)(F)F)C(F)(F)F)C(F)(F)F)C(F)(F)F` (centres undefined), the result was inactive.

Take `CS(C)(=O)=O`: the outcome was inactive.

Read-out in another assay: Macrophage colony-stimulating factor (MCSF), CSF1 (gene 1435)
Description: BSK_CASM3C_MCSF: BioMAP Diversity Plus: CASM3C Assay for Macrophage colony-stimulating factor (MCSF) Biomarker Activity (AID 2283044).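 Further: M-CSF protein amount quantified by ELISA after 24 h exposure.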 As to conditions: primary human coronary artery smooth muscle cells; actives raise or lower the signal.
In the case of `C=C(C)C(=O)OCC(F)(F)C(F)(F)C(F)(F)C(F)(F)C(F)(F)C(F)(F)C(F)(F)F`, the result was inactive.

In the case of `Nc1ccc([N+](=O)[O-])cc1O`, the result was inactive.

In the case of `FC(F)(F)C(F)(F)C(F)(F)C(F)(F)C(F)(F)C(F)(F)CCS`, the result was inactive.

`O=S(=O)(OCC(F)F)C(F)(F)F`: the result was inactive.

For the molecule `Cc1ccc(S(=O)(=O)OCC(F)(F)C(F)(F)C(F)(F)C(F)(F)C(F)(F)C(F)F)cc1`, the outcome was inactive.

As to `N=C(N)C(F)(F)C(F)(F)C(F)(F)C(F)(F)C(F)(F)C(F)(F)C(F)(F)F`, the outcome was inactive.

Consider `CCCCOCCOCCOC(=O)CCCCC(=O)OCCOCCOCCCC`, for which the outcome was inactive.

With `OCCCC(F)(F)C(F)(F)C(F)(F)C(F)(F)C(F)(F)C(F)(F)C(F)(F)F`, the half-maximal activity concentration (AC50) is 22.1 µM (active) and 43.6 µM (active).

With `FC(F)(F)C(F)(F)C(F)(F)C(F)(F)CCI`, the result was inactive.

For `FC(F)(F)C(F)(F)C(F)(F)C(F)(F)C(F)(F)C(F)(F)C(F)(F)C(F)(F)F`, the result was inactive.

On to `FC(F)(Br)C(F)(F)C(F)(F)C(F)(F)C(F)(F)C(F)(F)Br`, for which the result was inactive.

For `FC1CC(F)(F)C(F)(F)C1(F)F` (centres undefined), the outcome was inactive.

With `FC(F)(I)C(F)(F)C(F)(F)C(F)(F)I`, the half-maximal activity concentration (AC50) is 47.5 µM (active) and 50.2 µM (active) and 46.8 µM (active).

With `OCC(F)(F)C(F)(F)C(F)(F)C(F)F`, the outcome was inactive.

As to `C=CC(=O)OCC(F)(F)C(F)(F)C(F)(F)C(F)(F)COC(=O)C=C`, the AC50 was 34.9 µM (active) and 30 µM (active).

For the molecule `C=C(C)C(=O)OCC(F)(F)C(F)(F)C(F)(F)F`, the result was inactive.

For the molecule `CCCCCCOC(=O)c1ccccc1O`, the outcome was inactive.

In the case of `FC(F)(F)C(F)(F)CNCC(F)(F)C(F)(F)F`, the outcome was inactive.

For `O=C(O)C(F)(F)C(F)(F)C(F)(F)C(F)(F)C(F)(F)C(F)(F)C(F)(F)C(F)(F)C(F)(F)C(F)F`, the result was inactive.

For `C=CC(F)(F)C(F)(F)C(F)(F)C(F)(F)C(F)(F)C(F)(F)C(F)(F)C(F)(F)C=C`, the result was inactive.

In the case of `O=C(Cl)C(F)(F)C(F)(F)C(F)(F)C(F)(F)C(F)(F)C(F)(F)C(F)(F)C(F)(F)F`, the outcome was inactive.

As to `O=C(O)C(F)(F)C(F)(F)C(F)(F)C(F)(F)C(F)(F)C(F)(F)C(F)(F)C(F)(F)Cl`, the outcome was inactive.

Regarding `O=P(O)(O)OCCC(F)(F)C(F)(F)C(F)(F)C(F)(F)C(F)(F)C(F)(F)F`, the outcome was inactive.

Take `C#C[C@]1(O)CC[C@H]2[C@@H]3CCc4cc(OC)ccc4[C@H]3CC[C@@]21C`: the outcome was inactive.

As for `CCCCC(CC)COP(=O)(O)OCC(CC)CCCC` (centres undefined), the result was inactive.

Consider `O=C(O)C(F)(F)C(F)(F)C(F)(F)C(F)(F)C(F)(F)C(F)(F)C(F)(F)C(F)(F)C(F)(F)C(F)(F)C(F)(F)C(F)(F)F`, for which the outcome was inactive.

Turning to `C=C(C)C(=O)OCCC(F)(F)C(F)(F)C(F)(F)C(F)(F)C(F)(C(F)(F)F)C(F)(F)F`, the result was inactive.

For the molecule `O=C(O)C(F)(F)C(F)(F)C(F)(F)C(F)(F)C(F)(F)C(F)(F)C(F)(F)C(F)(F)C(F)(F)C(F)(F)C(F)(F)C(F)(F)C(F)(F)F`, the outcome was inactive.

For the molecule `O=C(O)C(F)(OC(F)(F)C(F)(OC(F)(F)C(F)(F)C(F)(F)F)C(F)(F)F)C(F)(F)F` (centres undefined), the outcome was inactive.

For `CC(C)(C)C(=O)CC(=O)C(F)(F)C(F)(F)C(F)(F)F`, the outcome was inactive.

As to `CCCCCCCCC(F)(F)C(F)(F)C(F)(F)C(F)(F)C(F)(F)C(F)(F)F`, the outcome was inactive.

In the case of `CCCCCCCCCCCCCCCC[N+](C)(C)Cc1ccccc1`, the half-maximal activity concentration (AC50) is 1.89 µM (active).

As to `C=CC/C=C/C/C=C/C/C=C/C`, the outcome was inactive.

For `O=C(O)C(F)(OC(F)(F)C(F)(OC(F)(F)C(F)(OC(F)(F)C(F)(F)C(F)(F)F)C(F)(F)F)C(F)(F)F)C(F)(F)F` (centres undefined), the result was inactive.

Regarding `CS(C)(=O)=O`, the outcome was inactive.
